In PubChem BioAssay (NCI):
This is part of a sample that, as a whole, favours compounds with a hit. Of some 83,000 tested, about 20% had one in any assay.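 Percent growth is the endpoint: 0 to 100 indicates growth inhibition (40 means 60% inhibition), 0 means no net growth, and negative values indicate cell death.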 Values without a mark were called inactive. Calls of active or inactive are those of the source. Rule for the calls: active = growth percent below 10; inactive = the rest.

These compounds were tested on SR leukemia (assay: NCI-60 one-dose screen, 48 h (100 = growth as untreated, 0 = no growth, -100 = all killed)). Details: 10 µM unless noted.

| SMILES | growth |
| --- | --- |
| O=S(=O)(c1ccccc1)N1CCCN(c2nc(-c3ccccc3)nc3nc(-c4ccccc4)oc23)CC1 | 104% |
| Clc1ccc(-c2cn3ccsc3n2)c(Cl)c1Cl | 49.9% |
| O=C(CN1C(=O)/C(=C/c2ccco2)SC1=S)NCCc1c[nH]c2ccc(F)cc12 | 111% |
| COc1cc(C2C3=C(COC3=O)N(CCO)c3cc4c(cc32)OCCO4)cc(OC)c1OC (stereo not given) | 1.09% (active) |
| N/C(=N\c1nc2ccccc2s1)NC(=NC1CCCCC1)NC1CCCCC1 | 8.88% (active) |
| CC(O)c1ncc(/C=C2\SC(=S)N(Cc3ccccc3)C2=O)s1 (stereo not given) | 82.4% |
| COc1ccc2nc3ccccc3c(NCc3ccc(F)cc3)c2c1 | -1.12% (active) |
| COc1cc(-c2cc(-c3ccc(Nc4ncnc5cc(Cl)ccc45)cc3)nc(N3CCN(C)CC3)n2)cc(OC)c1OC | 42.7% |
| O=C(Nc1cccnc1Nc1ccc(Cl)cc1)c1cn(Cc2ccc(F)cc2)nn1 | 106% |
| N#Cc1c(NC(=O)c2cccs2)[n+]([O-])c2ccc(Cl)cc2[n+]1[O-] | 109% |
| CCOC(=O)/C=C/c1c(C)[nH]c(=O)[nH]c1=O | 69.6% |
| COc1ccc(C2C3=C(COC3=O)N(CCO)c3cc4c(cc32)OCCO4)cc1OC (stereo not given) | 16.8% |
| CN1CCN(c2ccc3c(c2)nc(NNC(=O)c2cnccn2)c2cccn23)CC1 | 15% |
| C=CCOC(=O)C1=C(C)NC(=O)NC1c1c(Cl)n(C)c2ccccc12 (stereo not given) | 97.9% |
| COc1ccc(Cl)cc1Nc1nc(C(F)(F)F)ccc1C(=O)N/N=C/c1ccccc1Cl | -15.1% (active) |
| N#Cc1c(-c2ccccc2)nc2c(c(-c3ccccc3)nn2-c2ccccc2)c1-c1ccc(N2CCOCC2)cc1 | 24.5% |
| O=C(CCCCCCCCC(=O)N/N=C\c1cc(Cl)ccc1O)N/N=C\c1cc(Cl)ccc1O | 14.1% |
| CC12CCC(/C(=C/NNc3ccc([N+](=O)[O-])cc3[N+](=O)[O-])C1=O)C2(C)C (stereo not given) | 56.5% |
| Nc1ccc([N+](=O)[O-])cc1N=C/C=C/c1ccccc1 | 35.5% |
| CC1CN=C(c2cccc(-c3ccc(-c4ccccc4)o3)c2)N1 (stereo not given) | -9.42% (active) |

| SMILES | growth |
| --- | --- |
| CCCCc1oc2ccccc2c1C(=O)c1ccc(O)cc1 | 31% |
| Cc1cc2oc(=O)cc(CP(=O)(O)O)c2cc1O | 106% |
| CCOC(=O)C1=C(C)N=C2SC=C(c3ccccc3)N2[C@H]1c1cn[nH]c1-c1ccc(Cl)cc1 | -31.2% (active) |
| CCN1C(=S)N(CC)C2C1NC(=S)N2/N=C/C=C/c1ccccc1OC (stereo not given) | 15.2% |
| CC(=O)N/C(=C1/OC(C(O)C(O)C(O)CO)CN1C)[P+](c1ccccc1)(c1ccccc1)c1ccccc1 (stereo not given) | 95.3% |
| CCn1cc(C(=O)N/N=C/c2ccc(Br)cc2)c(=O)c2cc(F)c(N3CCNC(C)C3)c(F)c21 (stereo not given) | 4.35% (active) |
| CCNc1nc(-c2ccc(F)cc2)c(C#N)c(=O)n1C | 50.3% |
| C(/C=C/c1ccccc1)=Nc1ccc(CCc2ccc(N=C/C=C/c3ccccc3)cc2)cc1 | 47.3% |
| O=C(N/N=C/c1ccc([N+](=O)[O-])cc1)c1ccc2nc(-c3ccc(Cl)cc3)[nH]c2c1 | -8.49% (active) |
| Fc1ccc(CNc2c3ccccc3nc3ccccc23)cc1 | 6.59% (active) |
| O=C(CSc1nnc2sc(Nc3cccc(Cl)c3)nn12)c1ccc(F)cc1 | 90.9% |
| Cn1c(=O)c2c(nc(NC3=NS(=O)(=O)c4ccccc43)n2Cc2ccccc2)n(C)c1=O | 108% |
| O=c1nc(Nc2nc3ccccc3s2)[nH]c(=O)c2ccccc12 | 90.7% |
| c1ccc2cc(Cn3c[n+](Cc4ccc5ccccc5c4)c4ccccc43)ccc2c1 | -66.7% (active) |
| Cc1[nH]c(/C=C/C(=O)c2ccc(C(F)(F)F)c(F)c2)c(C)c1C(=O)NCC(C)C | 85.6% |
| O=C(Nc1cccc(NC(=O)C2CCCCC2)c1)c1ccccn1 | 88.9% |
| CCOC(=O)c1c2c(n3ccccc13)C(=O)c1ncccc1C2=O | 18.6% |
| COc1ccc(C(c2cc(OC)c(OC)c(OC)c2)N2CCN(Cc3ccccc3)CC2)cc1 (stereo not given) | 16.1% |
| CN(C)c1ccc(/C=C2/C=C(c3ccccc3)OC2=O)cc1 | 26.7% |
| C#CC#CC#CC#CC#CC#CC#CC#CCC1OCC(COC(=O)O[C@@H](C(=O)O[C@H]2C[C@@]3(O)[C@@H](OC(=O)c4ccccc4)[C@@H]4[C@]5(OC(C)=O)CO[C@@H]5C[C@H](O)[C@@]4(C)C(=O)[C@H](OC(C)=O)C(=C2C)C3(C)C)[C@@H](NC(=O)c2ccccc2)c2ccccc2)O1 (stereo not given in full) | 12.4% |

The compounds below were run on RPMI-8226 leukemia in the same assay as above. Details: 10 µM unless noted.

| SMILES | growth |
| --- | --- |
| O=S(=O)(c1ccccc1)N1CCCN(c2nc(-c3ccccc3)nc3nc(-c4ccccc4)oc23)CC1 | 98.1% |
| Clc1ccc(-c2cn3ccsc3n2)c(Cl)c1Cl | 67.5% |
| O=C(CN1C(=O)/C(=C/c2ccco2)SC1=S)NCCc1c[nH]c2ccc(F)cc12 | 97.8% |
| COc1cc(C2C3=C(COC3=O)N(CCO)c3cc4c(cc32)OCCO4)cc(OC)c1OC (stereo not given) | 21.9% |
| N/C(=N\c1nc2ccccc2s1)NC(=NC1CCCCC1)NC1CCCCC1 | -30.4% (active) |
| CC(O)c1ncc(/C=C2\SC(=S)N(Cc3ccccc3)C2=O)s1 (stereo not given) | 52.3% |
| COc1ccc2nc3ccccc3c(NCc3ccc(F)cc3)c2c1 | -43% (active) |
| COc1cc(-c2cc(-c3ccc(Nc4ncnc5cc(Cl)ccc45)cc3)nc(N3CCN(C)CC3)n2)cc(OC)c1OC | 76.2% |
| O=C(Nc1cccnc1Nc1ccc(Cl)cc1)c1cn(Cc2ccc(F)cc2)nn1 | 85% |
| N#Cc1c(NC(=O)c2cccs2)[n+]([O-])c2ccc(Cl)cc2[n+]1[O-] | 104% |
| CCOC(=O)/C=C/c1c(C)[nH]c(=O)[nH]c1=O | 110% |
| COc1ccc(C2C3=C(COC3=O)N(CCO)c3cc4c(cc32)OCCO4)cc1OC (stereo not given) | 28.5% |
| CN1CCN(c2ccc3c(c2)nc(NNC(=O)c2cnccn2)c2cccn23)CC1 | 45.3% |
| C=CCOC(=O)C1=C(C)NC(=O)NC1c1c(Cl)n(C)c2ccccc12 (stereo not given) | 81.3% |
| COc1ccc(Cl)cc1Nc1nc(C(F)(F)F)ccc1C(=O)N/N=C/c1ccccc1Cl | -56.6% (active) |
| N#Cc1c(-c2ccccc2)nc2c(c(-c3ccccc3)nn2-c2ccccc2)c1-c1ccc(N2CCOCC2)cc1 | 76% |
| O=C(CCCCCCCCC(=O)N/N=C\c1cc(Cl)ccc1O)N/N=C\c1cc(Cl)ccc1O | 31.9% |
| CC12CCC(/C(=C/NNc3ccc([N+](=O)[O-])cc3[N+](=O)[O-])C1=O)C2(C)C (stereo not given) | 73.8% |
| Nc1ccc([N+](=O)[O-])cc1N=C/C=C/c1ccccc1 | 25.6% |
| CC1CN=C(c2cccc(-c3ccc(-c4ccccc4)o3)c2)N1 (stereo not given) | -26.3% (active) |

| SMILES | growth |
| --- | --- |
| CCCCc1oc2ccccc2c1C(=O)c1ccc(O)cc1 | 42.5% |
| Cc1cc2oc(=O)cc(CP(=O)(O)O)c2cc1O | 118% |
| CCOC(=O)C1=C(C)N=C2SC=C(c3ccccc3)N2[C@H]1c1cn[nH]c1-c1ccc(Cl)cc1 | -8.38% (active) |
| CCN1C(=S)N(CC)C2C1NC(=S)N2/N=C/C=C/c1ccccc1OC (stereo not given) | 24.6% |
| CC(=O)N/C(=C1/OC(C(O)C(O)C(O)CO)CN1C)[P+](c1ccccc1)(c1ccccc1)c1ccccc1 (stereo not given) | 99.7% |
| CCn1cc(C(=O)N/N=C/c2ccc(Br)cc2)c(=O)c2cc(F)c(N3CCNC(C)C3)c(F)c21 (stereo not given) | -14.8% (active) |
| CCNc1nc(-c2ccc(F)cc2)c(C#N)c(=O)n1C | 91.8% |
| C(/C=C/c1ccccc1)=Nc1ccc(CCc2ccc(N=C/C=C/c3ccccc3)cc2)cc1 | 94.5% |
| O=C(N/N=C/c1ccc([N+](=O)[O-])cc1)c1ccc2nc(-c3ccc(Cl)cc3)[nH]c2c1 | 10.8% |
| Fc1ccc(CNc2c3ccccc3nc3ccccc23)cc1 | -0.445% (active) |
| O=C(CSc1nnc2sc(Nc3cccc(Cl)c3)nn12)c1ccc(F)cc1 | 94.9% |
| Cn1c(=O)c2c(nc(NC3=NS(=O)(=O)c4ccccc43)n2Cc2ccccc2)n(C)c1=O | 103% |
| O=c1nc(Nc2nc3ccccc3s2)[nH]c(=O)c2ccccc12 | 106% |
| c1ccc2cc(Cn3c[n+](Cc4ccc5ccccc5c4)c4ccccc43)ccc2c1 | -53.6% (active) |
| Cc1[nH]c(/C=C/C(=O)c2ccc(C(F)(F)F)c(F)c2)c(C)c1C(=O)NCC(C)C | 95.8% |
| O=C(Nc1cccc(NC(=O)C2CCCCC2)c1)c1ccccn1 | 105% |
| CCOC(=O)c1c2c(n3ccccc13)C(=O)c1ncccc1C2=O | 29.2% |
| COc1ccc(C(c2cc(OC)c(OC)c(OC)c2)N2CCN(Cc3ccccc3)CC2)cc1 (stereo not given) | 84.1% |
| CN(C)c1ccc(/C=C2/C=C(c3ccccc3)OC2=O)cc1 | 84% |
| C#CC#CC#CC#CC#CC#CC#CC#CCC1OCC(COC(=O)O[C@@H](C(=O)O[C@H]2C[C@@]3(O)[C@@H](OC(=O)c4ccccc4)[C@@H]4[C@]5(OC(C)=O)CO[C@@H]5C[C@H](O)[C@@]4(C)C(=O)[C@H](OC(C)=O)C(=C2C)C3(C)C)[C@@H](NC(=O)c2ccccc2)c2ccccc2)O1 (stereo not given in full) | 7.03% (active) |
